This note sets out measurements from PubChem BioAssay (EPA / NIEHS).

Read-out in experiment [1]: Monokine induced gamma interferon (MIG), CXCL9 (gene 4283)
Briefly: BSK_KF3CT_MIG: BioMAP Diversity Plus: KF3CT Assay for Monokine induced gamma interferon (MIG) Biomarker Activity (AID 2284248). The conditions noted are these: primary human keratinocytes with fibroblasts. Summed up:
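ELISA read-out of MIG after 24 h chemical exposure of human skin primary co-culture (keratinocytes, foreskin fibroblasts). Gain of signal relative to DMSO negative control was analysed.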

Read-out in experiment [2]: Vascular cell adhesion molecule 1 (VCAM1), VCAM1 (gene 7412)
Briefly: BSK_BF4T_VCAM1: BioMAP Diversity Plus: BF4T Assay for Vascular cell adhesion molecule 1 (VCAM1) Biomarker Activity (AID 2284249). The following applies: primary human bronchial epithelial cells with fibroblasts. Summed up:
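Human bronchial epithelial cell and dermal fibroblast co-culture exposed 24 h. VCAM-1 measured by ELISA; parallel SRB total-protein staining for cytotoxicity. Fitted in positive direction relative to DMSO.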

Read-out in experiment [3]: Monocyte Chemoattractant Protein-1 (MCP1), CCL2 (gene 6347)
Briefly: BSK_IMphg_MCP1: BioMAP Diversity Plus: IMphg Assay for Monocyte Chemoattractant Protein-1 (MCP1) Biomarker Activity (AID 2284253). The conditions noted are these: primary human endothelial cells with macrophages. The method in brief: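 Human venular endothelial cells co-cultured with macrophages; MCP-1 measured by ELISA 24 hours post-dose and fitted against DMSO. Cytotoxicity monitored by SRB total-protein staining in parallel cultures.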

Read-out in experiment [4]: Interleukin-8 (IL8), CXCL8 (gene 3576)
Briefly: BSK_KF3CT_IL8: BioMAP Diversity Plus: KF3CT Assay for Interleukin-8 (IL8) Biomarker Activity (AID 2284254). The conditions noted are these: primary human keratinocytes with fibroblasts. Summed up:
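IL-8 read-out: ELISA, 24 h post-dose, human skin primary co-culture (keratinocytes + foreskin fibroblasts). DMSO = baseline; positive-direction fit.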

Read-out in experiment [5]: Macrophage Inflammatory Protein-1 Alpha (MIP1a), CCL3 (gene 6348)
Nature of the experiment: BSK_IMphg_MIP1a: BioMAP Diversity Plus: IMphg Assay for Macrophage Inflammatory Protein-1 Alpha (MIP1a) Biomarker Activity (AID 2284255). The conditions noted are these: primary human endothelial cells with macrophages. The method in brief: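 Co-culture of human venular endothelial cells and macrophages exposed to compounds for 24 h; MIP-1a measured by ELISA relative to DMSO. Cytotoxicity assessed in parallel cultures by sulforhodamine B total-protein staining at 560 nm.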

Read-out in the next experiment: CD69, CD69 (gene 969)
Briefly: BSK_IMphg_CD69: BioMAP Diversity Plus: IMphg Assay for CD69 Biomarker Activity (AID 2284257). The conditions noted are these: primary human endothelial cells with macrophages. The method in brief:
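Human venular endothelial cells co-cultured with macrophages; CD69 quantified by ELISA 24 h after compound addition. Activity fitted in the positive direction relative to DMSO baseline; cytotoxicity tracked in parallel cultures via SRB total-protein staining.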

Read-out in experiment [6]: Eotaxin 3, CCL26 (gene 10344)
Briefly: BSK_BF4T_Eotaxin3: BioMAP Diversity Plus: BF4T Assay for Eotaxin 3 Biomarker Activity (AID 2284258). The conditions noted are these: primary human bronchial epithelial cells with fibroblasts. Summed up: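 Co-culture of human bronchial epithelial cells and dermal fibroblasts, exposed to chemicals for 24 h versus DMSO. Eotaxin-3 quantified by ELISA; cytotoxicity checked in parallel cultures by sulforhodamine B total-protein staining.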

Read-out in experiment [7]: Monocyte Chemoattractant Protein-1 (MCP1), CCL2 (gene 6347)
Nature of the experiment: BSK_BF4T_MCP1: BioMAP Diversity Plus: BF4T Assay for Monocyte Chemoattractant Protein-1 (MCP1) Biomarker Activity (AID 2284259). The conditions noted are these: primary human bronchial epithelial cells with fibroblasts. The method in brief: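 Co-culture of bronchial epithelial cells and dermal fibroblasts dosed with chemical; MCP-1 measured by ELISA 24 h later. Activity fitted in positive direction versus DMSO; cytotoxicity checked by SRB staining in parallel cultures.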

Read-out in experiment [8]: Interleukin-8 (IL8), CXCL8 (gene 3576)
Briefly: BSK_MyoF_IL8: BioMAP Diversity Plus: MyoF Assay for Interleukin-8 (IL8) Biomarker Activity (AID 2284261). The conditions noted are these: primary human lung fibroblasts. Summed up:
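Lung fibroblasts (human primary) → chemical exposure → 24 h → IL-8 measured by ELISA. Signal increase scored versus DMSO control.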

Read-out in the next experiment: CD90, THY1 (gene 7070)
Briefly: BSK_BF4T_CD90: BioMAP Diversity Plus: BF4T Assay for CD90 Biomarker Activity (AID 2284262). The conditions noted are these: primary human bronchial epithelial cells with fibroblasts. The method in brief: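 Co-culture of human bronchial epithelial cells and dermal fibroblasts, 24 h compound exposure. Cell-surface CD90 measured by ELISA relative to DMSO; parallel SRB total-protein staining for cytotoxicity.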

Read-out in experiment [9]: Interleukin-8 (IL8), CXCL8 (gene 3576)
Nature of the experiment: BSK_BF4T_IL8: BioMAP Diversity Plus: BF4T Assay for Interleukin-8 (IL8) Biomarker Activity (AID 2284263). The conditions noted are these: primary human bronchial epithelial cells with fibroblasts. The method in brief: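 Human bronchial epithelial cells with dermal fibroblasts co-culture; IL-8 measured by ELISA 24 hours after dosing, fitted vs DMSO. Cytotoxicity tracked in parallel cultures by SRB total-protein staining.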

Read-out in experiment [10]: Interleukin-1 alpha (IL1a), IL1A (gene 3552)
Briefly: BSK_BF4T_IL1a: BioMAP Diversity Plus: BF4T Assay for Interleukin-1 alpha (IL1a) Biomarker Activity (AID 2284264). The conditions noted are these: primary human bronchial epithelial cells with fibroblasts. The method in brief: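 Human bronchial epithelial cells co-cultured with dermal fibroblasts, dosed and read at 24 h. Secreted/surface IL-1α quantified by ELISA; gain-of-signal fitted relative to DMSO baseline. Parallel SRB total-protein staining tracked cytotoxicity.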

Read-out in another experiment: Decorin, DCN (gene 1634)
Nature of the experiment: BSK_MyoF_Decorin: BioMAP Diversity Plus: MyoF Assay for Decorin Biomarker Activity (AID 2284265). The conditions noted are these: primary human lung fibroblasts. Summed up: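 ELISA readout of decorin, 24 h post-dosing; primary human lung fibroblast (MyoF) culture; gain-of-signal fit vs DMSO baseline.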

Read-out in the next experiment: KRT18 (gene 3875)
Briefly: BSK_BF4T_Keratin818: BioMAP Diversity Plus: BF4T Assay for Keratin 818 Biomarker Activity (AID 2284266). The conditions noted are these: primary human bronchial epithelial cells with fibroblasts. Summed up: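 Co-culture of human bronchial epithelial cells and dermal fibroblasts, chemical exposure 24 h. Keratin 8/18 measured by ELISA; positive-direction fit vs DMSO. SRB total protein run in parallel cultures for cytotoxicity.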

Experiment [11] is described as follows: BSK_MyoF_SRB: Viability Assessment in the BioMAP Diversity Plus: MyoF Assay (AID 2284267).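 Further: total protein by SRB absorbance in parallel cultures as cytotoxicity measure.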 The conditions noted are these: primary human lung fibroblasts. Summed up:
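Cytotoxicity in primary human lung fibroblasts is gauged by SRB total-protein staining 24 h after dosing, with DMSO as the negative control.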

Read-out in experiment [12]: Plasminogen activator inhibitor-1 (PAI1), SERPINE1 (gene 5054)
Nature of the experiment: BSK_MyoF_PAI1: BioMAP Diversity Plus: MyoF Assay for Plasminogen activator inhibitor-1 (PAI1) Biomarker Activity (AID 2284256).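 Further: PAI-1 protein level measured by ELISA in fibroblast cultures; PAI-1 read 24 h after compound addition.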 The conditions noted are these: primary human lung fibroblasts. The method in brief: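 MyoF lung fibroblasts, human primary; compound 24 h; PAI-1 ELISA; positive-direction fit vs DMSO baseline; parallel SRB total-protein staining for cytotoxicity.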

Read-out in experiment [13]: Collagen I, COL1A1 (gene 1277)
Briefly: BSK_hDFCGF_CollagenI: BioMAP Diversity Plus: hDFCGF Assay for Collagen I Biomarker Activity (AID 2284250). The conditions noted are these: primary human foreskin fibroblasts. Summed up: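 Cells were primary human foreskin fibroblasts treated for 24 h. Collagen I levels were then determined by ELISA and compared against DMSO controls.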

Read-out in experiment [14]: Interferon-inducible T-cell alpha chemoattractant (ITAC), CXCL11 (gene 6373)
Briefly: BSK_hDFCGF_ITAC: BioMAP Diversity Plus: hDFCGF Assay for Interferon-inducible T-cell alpha chemoattractant (ITAC) Biomarker Activity (AID 2284251). The conditions noted are these: primary human foreskin fibroblasts. The method in brief: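 ELISA readout of I-TAC after 24 h chemical exposure; human dermal foreskin fibroblast primary cells. Positive-direction fitting vs DMSO baseline. Parallel SRB total-protein staining (0.1% SRB after 10% TCA fixation, 560 nm) flags cytotoxicity.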

Read-out in experiment [15]: Intercellular Adhesion Molecule 1 (ICAM1), ICAM1 (gene 3383)
Briefly: BSK_BF4T_ICAM1: BioMAP Diversity Plus: BF4T Assay for Intercellular Adhesion Molecule 1 (ICAM1) Biomarker Activity (AID 2284260). The conditions noted are these: primary human bronchial epithelial cells with fibroblasts. Summed up: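 Co-culture of human bronchial epithelial cells and dermal fibroblasts exposed 24 h to chemical; cell-surface ICAM-1 quantified by ELISA. Parallel SRB total-protein staining assessed cytotoxicity; activity fitted relative to DMSO.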

Molecules are shown by their SMILES. Where “and” joins values, the source holds several entries; their conditions need not be identical. Identical values can stand only once. Some structures have more than one record in an assay (separate samples or runs), and their calls can disagree. Calls of active or inactive are those of the source. How the source made its calls: active means hit-call score of the fitted dose curve at least 0.9, where 1 is the maximum; inactive means score below 0.9.

What is called AC50 is the concentration giving half of the maximal activity seen. On to `OCC(F)(F)C(F)(F)C(F)(F)C(F)(F)C(F)(F)C(F)(F)C(F)(F)C(F)(F)CO`, for which the AC50 in experiment [1] is 49.2 µM (active) and 48.4 µM (active); in experiment [2], 12 µM (active); in experiment [3] it was 50.4 µM (active) and 51.3 µM (active); in experiment [4], 47.4 µM (active) and 50.4 µM (active); in experiment [5], 50 µM (active) and 51.6 µM (active); with CD69, CD69 (gene 969), 54.4 µM (active) and 42.6 µM (active). Besides, the AC50 in [6] was 15.3 µM (active) and 16.6 µM (active); in [7], 16.7 µM (active) and 9.07 µM (active); in experiment [11], 47.2 µM (active). Further, the outcome in experiment [2] is “inactive”; in [8], “inactive”; in the experiment with CD90, THY1 (gene 7070), “inactive”; in experiment [9], “inactive”; in experiment [10], “inactive”; in the experiment with Decorin, DCN (gene 1634), “inactive”. For the same compound, the result (in the experiment with KRT18 (gene 3875); in experiment [11]) was inactive.
`OC(O)C(F)(F)C(F)(F)F`: the outcome in [1] was “inactive”; in experiment [2], “inactive”; in [4], “inactive”; in experiment [5] it was “inactive”; in experiment [12] it was “inactive”; in the experiment with CD69, CD69 (gene 969), “inactive”. The outcome in experiment [6] is “inactive”; in experiment [7], “inactive”; in experiment [8] it was “inactive”; with CD90, THY1 (gene 7070), “inactive”; in experiment [9] it was “inactive”; in experiment [10], “inactive”. Moreover, the outcome in the experiment with Decorin, DCN (gene 1634) was “inactive”; with KRT18 (gene 3875), “inactive”; in [11] it was “inactive”.
In the case of `CCN(CCO)S(=O)(=O)C(F)(F)C(F)(F)C(F)(F)C(F)(F)C(F)(F)C(F)(F)C(F)(F)C(F)(F)F`, the AC50 was 22.7 µM (active) and 31.6 µM (active) in experiment [1]; 1.54 µM (active) and 12.7 µM (active) in experiment [5]; 6.74 µM (active) in the experiment with CD69, CD69 (gene 969); 19.4 µM (active) with Decorin, DCN (gene 1634); 19.4 µM (active) and 23.3 µM (active) in experiment [11]. For the same compound, the outcome in experiment [2] was “inactive”; in the experiment with CD69, CD69 (gene 969), “inactive”; in experiment [6], “inactive”; in [7], “inactive”; in [8], “inactive”; with CD90, THY1 (gene 7070) it was “inactive”. The outcome is “inactive” in experiment [9]; “inactive” in experiment [10]; “inactive” with Decorin, DCN (gene 1634).
Take `O=C(O)CCC(F)(F)C(F)(F)C(F)(F)C(F)(F)C(F)(F)C(F)(F)C(F)(F)F`: the outcome in [1] is “inactive”; in experiment [2], “inactive”; in experiment [13], “inactive”; in [14] it was “inactive”; with CD69, CD69 (gene 969), “inactive”; in [6] it was “inactive”. The outcome in [7] was “inactive”; in experiment [8], “inactive”; with CD90, THY1 (gene 7070), “inactive”; in [9] it was “inactive”; in [10], “inactive”; with Decorin, DCN (gene 1634), “inactive”. Besides, the outcome (in the experiment with KRT18 (gene 3875); in [11]) was inactive. The AC50 in [5] is 1.39 µM (active) and 1.57 µM (active); in [6], 726 nM (active); in experiment [7] it was 949 nM (active).
As to `O=S(=O)(OCC(F)(F)F)C(F)(F)C(F)(F)C(F)(F)C(F)(F)F`, the outcome in [1] was “inactive”; in experiment [2] it was “inactive”; in [12], “inactive”; with CD69, CD69 (gene 969), “inactive”; in [6] it was “inactive”; in experiment [7] it was “inactive”. Also, the outcome in experiment [15] is “inactive”; in experiment [8], “inactive”; with CD90, THY1 (gene 7070) it was “inactive”; in experiment [9], “inactive”; in [10], “inactive”; in the experiment with Decorin, DCN (gene 1634), “inactive”. Further, the outcome in experiment [11] was inactive. In experiment [5], the AC50 is 21 µM (active) and 5.95 µM (active).
In the case of `NC(=O)C(F)(F)C(F)(F)C(F)(F)C(F)(F)C(N)=O`, the outcome was “inactive” in experiment [1]; “inactive” in experiment [2]; “inactive” in experiment [4]; “inactive” in [5]; “inactive” with CD69, CD69 (gene 969); “inactive” in experiment [6]. Further, the outcome in experiment [7] was “inactive”; in experiment [8], “inactive”; with CD90, THY1 (gene 7070) it was “inactive”; in experiment [9] it was “inactive”; in [10], “inactive”; with Decorin, DCN (gene 1634), “inactive”. Moreover, the result in experiment [11] was inactive.
